# Data reported in PubChem BioAssay.
# The source made the active and inactive calls.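 How the source made its calls, unless noted: active means NADPH fluorescence slope more negative than the mean of all samples by about 3 SD, 99.7% confidence; inactive means the rest.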
# How the values were obtained:
# [1] = inhibitors of TNFa-induced NFkB p65 translocation, primary screen, imaging, HUVEC, MLSMR starter and 10KST1 sets (AID 438;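 active means inhibition above 20% together with a positive visual image hit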;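 further: compound added about 3h40 before a 20 min TNFalpha stimulation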;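 on inhibition: signal is the nuclear over cytoplasmic p65 intensity ratio per well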); settings: HUVEC TNFa-induced p65 nuclear translocation; cell count: measured here: nuclei count (cytotoxicity indicator), at 2.08 µM; inhibition: at 2 µM, stronger effect = higher value, 0% TNFa-plus-vehicle, 100% no-TNFa wells
# [2] = reduction of polyQ htt aggregates in cells – imaging, exon1htt(103Q)mCFP cells, high-content imaging, primary screen (AID 483;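 active means visual image review flags a hit and inhibition of aggregation exceeds 20%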;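 further: compound exposure lasted 3 days before fixation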;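 on nuclei count: percent of the per-plate median nuclei count of sample wells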); settings: exon1htt(103Q)mCFP cell line, aggregate imaging, at 2 µM; inhibition of aggregation: stronger effect = higher value; nuclei count: measured here: cell count, toxicity
# [3] = endothelial E-selectin expression blockers – imaging, HUVEC, immunofluorescence, MLSMR starter and 10KST1 sets, primary screen (AID 487;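 active means visually confirmed hit in the image check and inhibition above 20%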;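 on inhibition: signal is fraction of cell area covered by stained E-selectin grains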;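 on nuclei count: 100% = median nuclei count of all wells on the same plate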); settings: HUVEC TNFalpha-induced E-selectin immunofluorescence imaging, at 2 µM; inhibition: stronger effect = higher value; nuclei count: measured here: cell number, toxicity
# [4] = target: Voltage-gated potassium channel subunit beta-2 (Rattus norvegicus) (UniProt P62483); assay: inhibitors of rat Kvbeta2 reductase activity – biochemical, NADPH fluorescence, primary screen (AID 622;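 active means fluorescence slope higher than the sample average by over 3 SD, cut at about -0.22 in these data, passing the limit was not always enough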;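 further: slope of raw intensity against log time taken from 70 to 1610 s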); settings: recombinant KvBeta, 4-cyanobenzaldehyde reduction, at 10 µM, stronger effect = higher value
# Sequence of Voltage-gated potassium channel subunit beta-2 (Rattus norvegicus) (P62483 whole entry, looked up): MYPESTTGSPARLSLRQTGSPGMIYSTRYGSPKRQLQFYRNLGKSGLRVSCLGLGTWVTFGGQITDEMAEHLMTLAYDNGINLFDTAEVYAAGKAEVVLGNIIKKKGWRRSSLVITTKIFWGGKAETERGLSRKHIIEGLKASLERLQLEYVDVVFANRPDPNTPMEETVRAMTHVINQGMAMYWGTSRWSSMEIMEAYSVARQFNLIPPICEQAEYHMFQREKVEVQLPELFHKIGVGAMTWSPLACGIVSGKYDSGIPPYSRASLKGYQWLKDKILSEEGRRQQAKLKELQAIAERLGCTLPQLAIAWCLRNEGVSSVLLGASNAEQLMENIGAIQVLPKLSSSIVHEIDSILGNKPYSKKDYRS
# [5] = target: Voltage-gated potassium channel subunit beta-2 (Rattus norvegicus) (UniProt P62483); assay: enhancers of rat Kvbeta2 NADPH turnover – biochemical, NADPH fluorescence, primary screen (AID 623); settings: Recombinant KvBeta, NADPH fluorescence decrease slope, 10 min; at 10 µM; stronger effect = lower value;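 further: fluorescence intensity change per second fitted from 20 to 320 s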
# [6] = target: Alpha-2C adrenergic receptor (Homo sapiens) (UniProt P18825); assay: compounds altering alpha2C-coupled GIRK flux – cell-based, HEK293 alpha2C/GIRK1/2, thallium flux, primary screen (AID 624;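 active means fluorescence slope after compound addition differing from the mean of all screened samples at 99.7% confidence, in either direction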;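 further: slope of fluorescence ratio to pre-addition baseline per second over 15 to 24 s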); settings: thallium flux BTC fluorescence, at 10 µM, actives lie on both sides
# Sequence of Alpha-2C adrenergic receptor (Homo sapiens) (P18825 whole entry, looked up): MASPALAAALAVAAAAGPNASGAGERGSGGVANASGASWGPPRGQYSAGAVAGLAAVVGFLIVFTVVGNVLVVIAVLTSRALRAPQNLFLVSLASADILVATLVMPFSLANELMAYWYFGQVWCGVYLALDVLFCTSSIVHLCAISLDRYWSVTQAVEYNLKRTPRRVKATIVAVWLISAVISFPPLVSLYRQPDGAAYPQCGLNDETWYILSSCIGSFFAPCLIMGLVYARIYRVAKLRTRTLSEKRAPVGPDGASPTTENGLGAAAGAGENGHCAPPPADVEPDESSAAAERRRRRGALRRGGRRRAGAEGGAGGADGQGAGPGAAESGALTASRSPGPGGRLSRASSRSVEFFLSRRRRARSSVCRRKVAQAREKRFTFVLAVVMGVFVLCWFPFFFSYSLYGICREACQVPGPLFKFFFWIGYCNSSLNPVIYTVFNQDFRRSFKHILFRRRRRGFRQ
# [7] = blockers of RIG-like receptor reporter activation – cell-based, Sendai virus stimulus, luciferase, 10K MLSCN set, TLR/RLR signaling modifier project, primary screen (AID 602276;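 active means inhibition at or above 50% at 10 µM; inactive means inhibition below 50%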;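 further: firefly luciferase from ISG56 promoter only with Renilla not read in this screen; 0% = Sendai virus plus DMSO and 100% = medium plus DMSO without virus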); settings: HEK293 RL24 IRF3 luciferase reporter, at 10 µM, stronger effect = higher value
# [8] = TLR3 IRF3 reporter activation blockers – cell-based, poly I:C stimulus, luciferase, 10K MLSCN set, primary screen (AID 602277;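 active means inhibition of the reporter signal at or above 50%; inactive means inhibition below 50%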); settings: HEK293-TLR3 RL24 IRF3 luciferase reporter, at 10 µM, stronger effect = higher value
smiles,measurement,setting,value
CC(C)Nc1ncnc2c1cnn2-c1ccccc1,cell count,[1],681
same,inhibition,[1],-6.7% (inactive)
same,inhibition of aggregation,[2],-56.3% (inactive)
same,nuclei count,[2],3.7%
same,inhibition,[3],-1.2% (inactive)
same,nuclei count,[3],114%
same,fluorescence slope,[4],-0.589 (inactive)
same,NADPH fluorescence slope,[5],-2e-05 (inactive)
same,slope,[6],0.00563 (inactive)
same,inhibition,[7],-54.7% (inactive)
same,inhibition,[8],-180% (inactive)
CCN1CCN(C(CNC(=O)c2ccc3c(c2)OCO3)c2cccnc2)CC1 (stereo not drawn),cell count,[1],796
same,inhibition,[1],-13.5% (inactive)
same,inhibition of aggregation,[2],0.6% (inactive)
same,nuclei count,[2],98%
same,inhibition,[3],-10.9% (inactive)
same,nuclei count,[3],109%
same,fluorescence slope,[4],-0.541 (inactive)
same,NADPH fluorescence slope,[5],1.4e-05 (inactive)
same,slope,[6],0.00612 (inactive)
same,inhibition,[7],-18.9% (inactive)
same,inhibition,[8],-1.81% (inactive)
COc1cc(OC)c(C2C(C#N)=C(N)OC3=C2C(=O)CC(C)(C)C3)cc1OC (stereo not drawn),cell count,[1],407
same,inhibition,[1],-2.7% (inactive)
same,inhibition of aggregation,[2],22.2% (inactive)
same,nuclei count,[2],88.4%
same,inhibition,[3],-27.1% (inactive)
same,nuclei count,[3],104%
same,fluorescence slope,[4],-0.501 (inactive)
same,NADPH fluorescence slope,[5],-3.5e-05 (inactive)
same,slope,[6],0.00648 (inactive)
same,inhibition,[7],-2.62% (inactive)
same,inhibition,[8],5.85% (inactive)
CCNc1ccc(C(=O)OCC)cc1NC(=O)c1cc(S(=O)(=O)N2CCOCC2)ccc1C,cell count,[1],772
same,inhibition,[1],7.3% (inactive)
same,inhibition of aggregation,[2],31.2% (inactive)
same,nuclei count,[2],93.3%
same,inhibition,[3],-81.9% (inactive)
same,nuclei count,[3],114%
same,fluorescence slope,[4],-0.551 (inactive)
same,NADPH fluorescence slope,[5],4.9e-05 (inactive)
same,slope,[6],0.00574 (inactive)
same,inhibition,[7],-4.65% (inactive)
same,inhibition,[8],-25.5% (inactive)
CC1(C)CC(=O)C(C(=O)CCCCC(=O)C2C(=O)CC(C)(C)CC2=O)C(=O)C1,cell count,[1],269
same,inhibition,[1],3.6% (inactive)
same,inhibition of aggregation,[2],18% (inactive)
same,nuclei count,[2],100%
same,inhibition,[3],19% (inactive)
same,nuclei count,[3],80%
same,fluorescence slope,[4],-0.415 (inactive)
same,NADPH fluorescence slope,[5],1.6e-05 (inactive)
same,slope,[6],0.00351 (inactive)
same,inhibition,[7],-6.03% (inactive)
same,inhibition,[8],-20.4% (inactive)
COc1ccc(C(=O)Nc2cccc(C)c2)cc1S(=O)(=O)N1CCOCC1,cell count,[1],550
same,inhibition,[1],-25.9% (inactive)
same,inhibition of aggregation,[2],0.7% (inactive)
same,nuclei count,[2],102%
same,inhibition,[3],-48.3% (inactive)
same,nuclei count,[3],111%
same,fluorescence slope,[4],-0.572 (inactive)
same,NADPH fluorescence slope,[5],-5.7e-05 (inactive)
same,slope,[6],0.0063 (inactive)
same,inhibition,[7],6.15% (inactive)
same,inhibition,[8],3.92% (inactive)
O=c1sc(Nc2ccccc2)nc2ccsc12,cell count,[1],323
same,inhibition,[1],-9.8% (inactive)
same,inhibition of aggregation,[2],-0.2% (inactive)
same,nuclei count,[2],91.4%
same,inhibition,[3],-36.8% (inactive)
same,nuclei count,[3],122%
same,fluorescence slope,[4],-0.334 (inactive)
same,NADPH fluorescence slope,[5],-2.1e-05 (inactive)
same,slope,[6],0.00308 (inactive)
same,inhibition,[7],-17.1% (inactive)
same,inhibition,[8],-57.8% (inactive)
Cc1ccc(-c2nnn(CC(=O)N(Cc3ccco3)C(C(=O)NC(C)(C)C)c3cccs3)n2)o1 (stereo not drawn),cell count,[1],643
same,inhibition,[1],3.5% (inactive)
same,inhibition of aggregation,[2],4.8% (inactive)
same,nuclei count,[2],85.8%
same,inhibition,[3],-43.9% (inactive)
same,nuclei count,[3],117%
same,fluorescence slope,[4],-0.595 (inactive)
same,NADPH fluorescence slope,[5],-7.2e-05 (inactive)
same,slope,[6],0.00341 (inactive)
same,inhibition,[7],9.52% (inactive)
same,inhibition,[8],12.3% (inactive)
